40 compounds from PubChem BioAssay (Tox21) can be followed below.

Structures are written as SMILES. Results filed as inconclusive are left out. Entries that show only a call come without a potency. Calls of active or inactive are those of the source. Calls follow the shape of the dose curve; as a rule, active = well fitted cell-killing curve with a large enough effect in the repeat runs; inconclusive = weak or mixed curves; inactive = no such curve, though single readings can be large or run the other way.
Potency is read from the fitted curve at half-maximal effect.

This test is described as follows: qHTS assay for identifying genotoxic compounds that show differential cytotoxicity against isogenic chicken DT40 cell lines with known DNA damage response pathways - Rad54/Ku70 mutant cell line (AID 743015). Also: nearly all actives have a fitted effect of over 60% in size. The conditions noted are these: DT40 Rad54/Ku70 mutant viability, CellTiter-Glo, 40 h; series mostly up to 66.8 µM. From the text:
National Center for Advancing Translational Sciences [NCATS]
NIH Chemical Genomics Center [NCGC]
U.S. Environmental Protection Agency [EPA]
National Institutes of Environmental Health Sciences [NIEHS]
National Toxicology Program [NTP]
U.S. Food and Drug Administration [FDA]
DNA repair pathways play a critical role in cellular homeostasis by repairing DNA damage induced by endogenous processes and xenobiotics. Isogenic chicken DT40 cell lines deficient in different DNA repair pathways can be used to identify genotoxic compounds and aid in characterizing the nature of the DNA damage induced. Two DNA repair-deficient cell lines with disrupted genes, Rad54/Ku70 or Rev3, were used to screen the Tox21 10K compound library. Possible genotoxicity was based on the presence of a significant increase in cytotoxicity in one or more of the DNA repair-deficient cell lines compared to that observed in the parental DNA repair-proficient cell line. CellTiter Glo viability assay (Promega, Madison, WI) was used to measure cell viability in these cells after compound treatment. This assay includes the data from the Rad54/Ku70 mutant cell line.
Tox21 Assay Protocol Summary:
300 DT40 mutant cells in 5 uL/well were dispensed into white, solid-bottom 1536-well plates using a Multidrop Combi (ThermoFisher Scientific, Waltham, MA) dispenser. After the assay plates were incubated at 37 C/5% CO2 for approximately 0.5 hour, 23 nL of compounds dissolved in DMSO, positive controls or DMSO only was transferred into the assay plate by a pintool work station (Kalypsys, San Diego, CA). The assay plates were incubated at 37 C/5% CO2 for 40 hours. After 5 uL per well of CellTiter-Glo reagent was added into each well of the assay plates, the plates were incubated for 30 min at room temperature and the luminescence intensity of the plates was measured using a ViewLux (PerkinElmer, Shelton, CT) plate reader.
(In general: qHTS replaces the single test concentration by a dilution series.)
As for `CCCCCCCCCCCCCCCCOP(=O)([O-])OCC[N+](C)(C)C`, the Potency entry is “inactive”. The same measure for `CC(C)=CCCC(C)CCOC=O` (stereo not given): 27.3 µM (active). The value for `O=C1CCC(C2CCCCC2)CC1` was “inactive”. On to `CCCNC(C)(C)COC(=O)c1ccccc1`, for which the Potency result was “inactive”. The value for `CCN1CC(CCN2CCOCC2)C(c2ccccc2)(c2ccccc2)C1=O` (stereo not given) was “inactive”; that for `Cc1ccc([N+](=O)[O-])c(N)c1` was “inactive”; that for `Cc1nc(-c2ccccn2)ncc1C(=O)Nn1cc(C)c2cc(F)ccc21` was 30.6 µM (active).

Turning to `CCC(=O)Nc1ccc(O)cc1`, the Potency result is “inactive”.

With `C=C(C)C(=O)OCCOP(=O)(O)O`, the Potency entry is “inactive”. The value for `Nc1cccc(S(=O)(=O)O)c1` was “inactive”. For the compound `CC1=NN(c2cc(Cl)c(S(=O)(=O)O)cc2Cl)C(=O)C1N=Nc1ccc(S(=O)(=O)O)cc1` (stereo not given), the Potency entry was “inactive”. The same measure for `NCCCN1CCN(CCCN)CC1`: “inactive”; for `CCN(CC)CCNC(=O)COc1ccc(Cl)cc1`: “inactive”.

Turning to `COC(=O)C(C)O` (stereo not given), the Potency entry was “inactive”. `CC(C)OC(C)C`: the Potency result was “inactive”. The same measure for `CC(C)C1=CC2=CC[C@@H]3[C@](C)(CCC[C@@]3(C)C(=O)O)[C@H]2CC1`: “inactive”. The same measure for `O=c1[nH]cnc2c1ncn2[C@@H]1O[C@H](CO)[C@@H](O)[C@H]1O`: “inactive”.

Turning to `N#Cc1ccc(C(c2ccc(C#N)cc2)n2cncn2)cc1`, the Potency entry is “inactive”.

With `C=CC(C)(O)CC/C=C(\C)CCC=C(C)C` (stereo not given), the Potency result is “inactive”. Take `CC(C)(C)c1ccc(OC(=O)c2ccccc2O)cc1`: the Potency entry is “inactive”.

As for `O=C(O)c1ccccc1Nc1cc(Cl)ccc1C(=O)O`, the Potency result is “inactive”. The same measure for `CC(C)S`: “inactive”; for `CCCCNc1ccc(C(=O)OCCN(CC)CC)cc1`: 2.37 µM (active); for `CO[C@@]1(NC(=O)CSCC#N)C(=O)N2C(C(=O)O)=C(CSc3nnnn3C)CS[C@@H]21`: “inactive”. The same measure for `CC(C)C[C@H](NC(=O)OCC1c2ccccc2-c2ccccc21)C(=O)O`: “inactive”. With `Cc1ccc(C)c(N)c1`, the Potency entry is “inactive”. For `CNCCC(Oc1ccccc1OC)c1ccccc1` (stereo not given), the Potency entry is “inactive”. In the case of `CN1CCN(c2c(F)cc3c(=O)c(C(=O)O)cn4c3c2SCC4)CC1`, the Potency was 21.1 µM (active).

Take `CCOC(=O)c1ccccc1O`: the Potency entry is “inactive”. Turning to `CCCCNC(=S)NCCCC`, the Potency is 24.3 µM (active). Consider `CCN(CC)C(=O)N(CC)CC`, for which the Potency entry is “inactive”. As to `CCOC(=O)[C@H](CCc1ccccc1)N[C@@H](C)C(=O)N1Cc2cc(OC)c(OC)cc2C[C@H]1C(=O)O`, the Potency result was “inactive”.

With `COc1nc(C)nc(NC(=O)NS(=O)(=O)c2ccccc2OCCCl)n1`, the Potency result is “inactive”. For the compound `O=c1oc2c(O)c(O)cc3c(=O)oc4c(O)c(O)cc1c4c23`, the Potency result was “inactive”. The value for `CCN(CC)CCOc1ccc(Cc2ccccc2)cc1` was 0.376 µM (active). The value for `O=CCCc1ccccc1` was “inactive”; that for `COc1ccc2nc(NC(=O)Nc3ccccc3)sc2c1` was 16.8 µM (active). The same measure for `OC[C@H]1O[C@@H](O[C@H]2[C@H](O)[C@@H](O)[C@H](O)O[C@@H]2CO)[C@H](O)[C@@H](O)[C@H]1O`: “inactive”. For `OCc1ccccc1O`, the Potency result is “inactive”. The same measure for `C[C@]12C(=O)OC(=O)[C@H]1[C@H]1C=C[C@@H]2C1`: “inactive”.
